Test results reported in PubChem BioAssay (NCI).
The panel holds about 79,000 compounds, 15% with a hit somewhere; the sample as a whole holds those more often. Activity calls are given as the source filed them. Cut-off read from the data, not from the text of the source: active = growth inhibition above about 70%; inactive = the rest.

How the values were obtained:
[1] = NCI Yeast Anticancer Drug Screen. Data for the rad50 strain (AID 155);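 note: 0% = growth of vehicle-only cultures of the same strain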; details: S. cerevisiae rad50 strain growth inhibition; at 50.0 µM; hits give high values
Procedure, shortened: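 Growth of the mutant yeast was measured after compound exposure and referenced to vehicle-treated cultures.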

[2] = NCI Yeast Anticancer Drug Screen. Data for the mec2-1 strain (AID 157); details: S. cerevisiae mec2-1 strain, at 50.0 µM, hits give high values
Procedure, shortened: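 Strain: mec2-1 (DNA repair/cell cycle alteration). Compound exposure, then growth measured; inhibition expressed relative to vehicle.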

[3] = NCI Yeast Anticancer Drug Screen. Data for the sgs1 mgt1 strain (AID 161);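 note: 0% = growth of cultures given vehicle only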; details: S. cerevisiae sgs1 mgt1 strain, at 50.0 µM, hits give high values
Procedure, shortened: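 Inhibition of yeast growth, normalised to vehicle-treated controls, is reported for a strain bearing genetic alterations in DNA damage repair.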

[4] = NCI Yeast Anticancer Drug Screen. Data for the cln2 rad14 strain (AID 165);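 note: 0% = growth equal to vehicle treated cultures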; details: S. cerevisiae cln2 rad14 strain, at 50.0 µM, hits give high values
Procedure, shortened: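 Compounds are applied to the cln2 rad14 yeast strain, and growth is then compared with that of vehicle-treated cultures to give inhibition.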

[5] = NCI Yeast Anticancer Drug Screen. Data for the bub3 strain (AID 167); details: S. cerevisiae bub3 mutant strain, at 50.0 µM, hits give high values
Procedure, shortened: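 Whole-cell yeast assay. The mutant strain was incubated with compounds, and growth inhibition was determined by comparison with vehicle-treated cells.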

[6] = NCI Yeast Anticancer Drug Screen. Data for the mlh1 rad18 strain (AID 175); details: S. cerevisiae mlh1 rad18 strain growth inhibition; at 50.0 µM; hits give high values
Procedure, shortened: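 Read-out is yeast growth inhibition, calculated against vehicle-only controls. The compound was applied to a strain engineered with DNA damage repair alterations.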

Measured: growth inhibition

CC(=S)N/C=C/c1c(C(=O)O)cc([N+](=O)[O-])cc1[N+](=O)[O-]
inactive: [1] -16.9% | [2] -27.7% | [3] 4.55% | [4] -12.8% | [5] -18.9% | [6] 4.7%

Brc1ncnc2c1ncn2C1CCCO1 (stereo not drawn)
inactive: [1] -21.3% | [2] -12.8% | [3] -1.5% | [4] -29.6% | [5] 34.4% | [6] -32.2%

COc1c(C(=O)O)ccc(C(=O)NCCCCCN(O)C(=O)CCC(=O)NCCCCCN(O)C(=O)CCC(=O)NCCCCCN(O)C(C)=O)c1OC
inactive: [1] -7.25% | [2] 4.25% | [3] -5.35% | [4] -24.9% | [5] -0.6% | [6] -28.4%

Nc1ccc(CC(=O)O)cc1
inactive: [1] 28.6% | [2] -10.7% | [3] -26.4% | [4] -47.2% | [5] 7.25% | [6] 0.05%

O=C(O)/C=C\CCCCC(=O)O
inactive: [1] 35.4% | [2] 0.95% | [3] 15.1% | [4] 6.75% | [5] 13.8% | [6] 37.5%

COc1ccc(C=Nc2ccc([N+](=O)[O-])cc2O)cc1
inactive: [1] 12.9% | [2] 2.7% | [3] 12.1% | [4] -10.9% | [5] 19.6% | [6] 1.6%

O=C(c1ccc(-c2ccccc2)cc1)N(C(=O)c1cc(N2CCOCC2)ccn1)c1ccc([N+](=O)[O-])cc1
inactive: [1] 43% | [2] 17.8% | [3] 45.8% | [4] 22.9% | [5] -5.6% | [6] 8.6%

CCCCCCCCCCCC[Si](c1ccccc1)(c1ccccc1)c1ccccc1
inactive: [1] 9.3% | [2] 6.2% | [3] 26.1% | [4] 22.9% | [5] 1% | [6] 24.5%

CS(=O)(=O)OC1CCCCC1OS(C)(=O)=O (stereo not drawn)
inactive: [1] 3.15% | [2] 8.25% | [3] 22.2% | [4] -1.85% | [5] 7.55% | [6] 9.15%

O=C(CN1C(=O)CC(c2ccccc2)(c2ccccc2)C1=O)N1CCN(CCO)CC1
inactive: [1] -0.35% | [2] -4.6% | [3] -22.1% | [4] -5.25% | [5] -16.2% | [6] 2.3%

C=C(C(=O)O)C1CC[C@@]2(C)CCC[C@@](C)(O)C2C1 (stereo partly drawn)
inactive: [1] 21.1% | [2] -5.8% | [3] -7.75% | [4] 10.8% | [5] -3.35% | [6] 25.6%

COc1ccc(NS(=O)c2ccc(Cl)cc2)cc1 (stereo not drawn)
inactive: [1] 13% | [2] 12.8% | [3] 28.3% | [4] 8.65% | [5] 11.4% | [6] 13.9%

CCCCCCCC/C=C\CCCCCCCC(=O)OCCN(CCOC(=O)CCCCCCC/C=C\CCCCCCCC)C(=O)c1ccccc1
inactive: [1] -12.9% | [2] -1.2% | [3] -17.9% | [4] -20.2% | [5] -9.9% | [6] -2.65%

COc1cc2c(cc1O)CN1Cc3c(ccc(OC)c3O)C2C1 (stereo not drawn)
inactive: [1] -16% | [2] -14.4% | [3] -1.8% | [4] -1.15% | [5] -11.5% | [6] 0.65%

Cc1cc(-n2nnc(C(=O)O)c2-c2ccccc2)c2ccc(Cl)cc2n1
inactive: [1] -19.1% | [2] -4.35% | [3] -12.1% | [4] -35% | [5] -8.9% | [6] 4.1%

C=CCn1c(=O)n(CC=C)c(=O)n(CC=C)c1=O
inactive: [1] 7.4% | [2] 14.3% | [3] -5.35% | [4] -26.6% | [5] -10.3% | [6] -10.8%

NC(=O)c1nnc2cc(F)c(F)cc2c1N
inactive: [1] -15.8% | [2] -20.8% | [3] -9.65% | [4] 3.8% | [5] 9.5% | [6] -16.6%

CCOC12CC(OC(=O)N1)C(C)C1OC1(C)C(OC(=O)C(C)N(C)C(C)=O)CC(=O)N(C)c1cc(cc(OC)c1Cl)C/C(C)=C/C=CC2OC (stereo not drawn)
inactive: [1] -21.1% | [2] -29.6% | [3] -30.9% | [4] -0.4% | [5] -20.4% | [6] -5.25%

CC(=O)OC1CC2CCCCC2CC1[N+](C)(C)C (stereo not drawn)
inactive: [1] 2.25% | [2] 7.3% | [3] 13.8% | [4] -1.15% | [5] 3.3% | [6] -35.8%

O=[N+]([O-])c1ccc(Cl)c(C(F)(F)F)c1
inactive: [1] -0.8% | [2] 5.2% | [3] 4% | [4] -2.75% | [5] 1.2% | [6] -15.7%

COCOc1c(OC)c(C2(O)C(=O)N(C)c3ccccc32)c(OCOC)c(OC)c1C1(O)C(=O)N(C)c2ccccc21 (stereo not drawn)
inactive: [1] 0.9% | [2] 13.8% | [3] -14.9% | [4] -3.9% | [5] 0% | [6] 15.4%

O=C(OCC1OC(OC(=O)c2ccccc2)C(F)C1OC(=O)c1ccccc1)c1ccccc1 (stereo not drawn)
inactive: [1] -2.65% | [2] -18.6% | [3] 7.15% | [4] -20.1% | [5] -8.25% | [6] 7.9%

O=C1c2ccc(=O)[nH]c2C(=O)C2CC3=C(CCCC3)CC12 (stereo not drawn)
inactive: [1] 20.4% | [2] 24.6% | [3] 59.5% | [4] -71.1% | [5] 42.5% | [6] 44.5%

CC(=O)OCc1cc(Cl)c(OC(C)=O)c(COC(C)=O)c1
inactive: [1] 7.75% | [2] -10.2% | [3] 8.8% | [4] 20.1% | [5] -9.05% | [6] 3.65%

CC/C(=C\c1ccc(NC(C)=O)cc1)c1ccncc1
inactive: [1] -5.6% | [2] -16.6% | [3] 7.2% | [4] -0.85% | [5] -12.8% | [6] -4.6%

C=CCOCOC(C)C(=O)OCC (stereo not drawn)
inactive: [1] -10.5% | [2] 6.6% | [3] -8.35% | [4] -26.7% | [5] -9.2% | [6] 6.45%

CN(Nc1ccnc(=O)[nH]1)c1ccccc1
inactive: [1] -35.9% | [2] -11.2% | [3] -11% | [4] -23.6% | [5] -2.7% | [6] 8.8%

COc1ccccc1C(O)C(C)(C)C (stereo not drawn)
inactive: [1] 50.9% | [2] 2.45% | [3] 7.5% | [4] 8.9% | [5] 8.4% | [6] 28.9%

CCOC(=O)c1c(NCc2ccccc2)n(-c2ccccc2)c(=S)n(-c2ccccc2)c1=O
inactive: [1] 17.1% | [2] -6.8% | [3] 0.6% | [4] 32.1% | [5] 14.8% | [6] 53%

Cc1cccc2c1C(=O)C1(Cc3ccccc3C1=O)C2 (stereo not drawn)
inactive: [1] -13.4% | [2] -6.95% | [3] -15.1% | [4] -5.15% | [5] 2.4% | [6] -3.2%

CCC(CC)NNC(CC)CC
inactive: [1] -1.8% | [2] -0.6% | [3] -8.05% | [4] 5.35% | [5] -16.3% | [6] -8.25%

CN(C)C1(C(=O)O)c2ccccc2-c2ccccc21
inactive: [1] 9.85% | [2] 10.6% | [3] 21.8% | [4] -3.45% | [5] 16.3% | [6] -3.3%

O=S(O)CCCSSc1ccccc1
inactive: [1] 38.5% | [2] 22.4% | [3] 40.1% | [4] 56.1% | [5] 40.7% | [6] 67.2%

CCc1cccc2[nH]c3cc([N+](=O)[O-])ccc3c12
inactive: [1] 12% | [2] -13.8% | [3] 2.5% | [4] -22.8% | [5] -0.4% | [6] 15.7%

COc1ccc(CC2OC(C)CC(C)(C)O2)cc1 (stereo not drawn)
inactive: [1] 38.2% | [2] -12.2% | [3] 4.75% | [4] -55.8% | [5] -4.5% | [6] 37.2%

O=c1[nH]c(=O)c2[nH]cnc2[nH]1
inactive: [1] 8.05% | [2] -6% | [3] 5.9% | [4] 2.55% | [5] 9.9% | [6] 9.75%

CC1=C(c2ccco2)C(c2ccco2)OC1=O (stereo not drawn)
inactive: [1] 8.45% | [2] 27.2% | [3] 15.9% | [4] -16.6% | [5] 18.3% | [6] -7.3%

O=C1OCC/C1=C\c1cccc2ccccc12
inactive: [1] 5.2% | [2] 2.4% | [3] -3.45% | [4] 12.5% | [5] -5% | [6] 6.35%
